In PubChem BioAssay (Tox21):
Inconclusive results are not listed. Active and inactive are the calls of the source. Unless noted, the call rests on the fitted dose curve; in most records, active means well fitted curve in the direction sought with a large enough effect in the repeat runs; inconclusive means weak or mixed curves; inactive means no such curve, though single readings can be large; an effect the other way counts as inactive or inconclusive.

How the values were obtained:
[1] = qHTS assay to identify small molecule agonists of the vitamin D receptor (VDR) signaling pathway - cell viability counter screen (AID 743224); further: series mostly up to about 63 µM; nearly all actives have a fitted effect of over 50% in size
Summary of the method: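 Counter screen run in the same wells as the VDR-bla reporter assay: CellTiter-Glo luminescence, 30 min at room temperature, after 16 h compound treatment at 37C of cells pre-plated for 4 h.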

[2] = qHTS assay to identify small molecule antagonists of the vitamin D receptor (VDR) signaling pathway - cell viability counter screen (AID 743225); further: nearly all actives have a fitted effect of over 50% in size
Summary of the method: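 Parallel cytotoxicity test: VDR-UAS-bla HEK 293T, 3 nM (final) 1-alpha,25-dihydroxyvitamin D3 with test compound, 16 h, 37C. Endpoint is CellTiter-Glo luminescence in the same wells.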

[3] = qHTS assay to identify small molecule agonists of the NFkB signaling pathway (AID 1159509; active means well fitted curve in the direction sought with a large enough effect in the signal ratio in the repeat runs, not every such curve was filed as active; the % refers to the signal ratio; further: series mostly up to about 61 µM)
Summary of the method: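 Beta-lactamase reporter assay run in quantitative high-throughput format on an NF-kB-responsive ME-180 line, with 5 hr compound treatment and a FRET-based blue/green fluorescence readout.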

[4] = qHTS assay to identify small molecule agonists of the NFkB signaling pathway - cell viability counter screen (AID 1159515; calls by dose curve; further: series mostly up to about 61 µM; nearly all actives have a fitted effect of over 55% in size)
Summary of the method: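 Read by CellTiter-Glo luminescence (30 min, room temperature) in the wells also used for the beta-lactamase FRET read. ME-180 NFkB-bla cells at 2,000 per well were plated overnight, then exposed to compound for 5 hr at 37 C.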

[5] = qHTS assay to identify small molecule agonists of the endoplasmic reticulum stress response signaling pathway (AID 1159516; active means well fitted activation curve with a large enough effect in the signal ratio in the repeat runs, not every such curve was filed as active; the % refers to the signal ratio)
Summary of the method: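 Ratiometric FRET readout (405 nm excitation; 460 and 530 nm emission) of a beta-lactamase gene driven by the ER stress response element, after 2 hr substrate loading. HeLa ESRE-bla cells were seeded overnight and treated with compounds for only 5 hr at 37 C.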

[6] = qHTS assay to identify small molecule agonists of the endoplasmic reticulum stress response signaling pathway - cell viability counter screen (AID 1159517; calls by dose curve; further: nearly all actives have a fitted effect of over 50% in size; further: potency means the concentration at half of the fitted maximal effect)
Summary of the method: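 Steps: seed 1,500 ESRE-bla HeLa cells per well; incubate overnight at 37 C, 5% CO2; add compounds in DMSO for 5 hr; run FRET substrate 2 hr RT; add CellTiter-Glo, wait 30 min, read luminescence.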

[7] = qHTS assay to identify small molecule antagonists of the retinoid-related orphan receptor gamma (ROR-gamma) signaling pathway - cell viability counter screen (AID 1159520); further: nearly all actives have a fitted effect of over 50% in size
Summary of the method: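 Tet-on ROR gamma CHO cells were given compounds for 2 hr, then doxycycline hyclate at 1 uM final, and incubated 16 hr at 37 C. Viability was measured as ATP content by CellTiter-Glo luminescence.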

[8] = target: Nuclear receptor ROR-gamma (Homo sapiens) (UniProt P51449); test: qHTS assay to identify small molecule antagonists of the retinoid-related orphan receptor gamma (ROR-gamma) signaling pathway (AID 1159521; further: nearly all actives have a fitted effect of over 50% in size; further: potency means the concentration at half of the fitted maximal effect)
Summary of the method: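 Decreased RORE-driven luciferase luminescence indicates antagonism. Tet-on RORγ CHO cells received compound, then 1 uM final doxycycline 2 h later; signal read after 16 h incubation.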

[9] = qHTS assay to identify small molecule agonists of the AP-1 signaling pathway (AID 1159526; calls by dose curve)
[10] = target: Retinoic acid receptor RXR-alpha (Homo sapiens) (UniProt P19793); test: qHTS assay to identify small molecule agonists of the RXR signaling pathway (AID 1159527; calls by dose curve; further: nearly all actives have a fitted effect of over 35% in size; further: potency means the concentration at half of the fitted maximal effect)
Retinoic acid receptor RXR-alpha (Homo sapiens), sequence (P19793 whole entry, looked up): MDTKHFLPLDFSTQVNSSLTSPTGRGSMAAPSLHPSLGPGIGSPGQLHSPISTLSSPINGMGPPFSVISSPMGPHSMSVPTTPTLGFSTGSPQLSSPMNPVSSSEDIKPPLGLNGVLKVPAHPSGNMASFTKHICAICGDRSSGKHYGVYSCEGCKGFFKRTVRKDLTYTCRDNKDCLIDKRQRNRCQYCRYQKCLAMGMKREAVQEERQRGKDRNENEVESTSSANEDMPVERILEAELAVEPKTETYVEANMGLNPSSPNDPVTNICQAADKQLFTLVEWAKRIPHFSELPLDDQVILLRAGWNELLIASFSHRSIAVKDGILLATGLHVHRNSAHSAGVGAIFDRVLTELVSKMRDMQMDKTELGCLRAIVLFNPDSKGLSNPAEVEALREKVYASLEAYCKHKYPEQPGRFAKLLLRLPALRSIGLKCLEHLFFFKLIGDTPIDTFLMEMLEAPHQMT
Summary of the method: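 16 hr incubation of compound-treated RXR-alpha-UAS-bla HEK 293T cells (2% charcoal-stripped FBS, 37 C) preceded a 2 hr room-temperature LiveBLAzer FRET substrate step and blue/green fluorescence measurement.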

[11] = qHTS assay to identify small molecule agonists of the RXR signaling pathway - cell viability counter screen (AID 1159529)
Summary of the method: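 In this parallel viability measure, GeneBLAzer RXR-alpha HEK 293T cells (2% charcoal-stripped FBS) were given a 5 hr preincubation, treated with compounds 16 hr at 37 C, and read by CellTiter-Glo luminescence.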

[12] = qHTS assay to identify small molecule antagonists of the retinoid acid receptor (RAR) signaling pathway - cell viability counter screen (AID 1159551); further: nearly all actives have a fitted effect of over 35% in size
Summary of the method: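 Cytotoxicity counter screen: ATP content quantified by CellTiter-Glo luminescence in C3RL4 cells treated 6 hr at 37 C with compound and retinol (1 uM final). Cells plated at 1,000/well and cultured overnight before dosing.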

[13] = qHTS assay to identify small molecule agonists of the retinoic acid receptor (RAR) signaling pathway (AID 1159553); further: potency means the concentration at half of the fitted maximal effect
Summary of the method: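 Luminescence was measured 30 min after luciferase reagent addition at room temperature. Before that, C3RL4 reporter cells (1,000 per well, plated overnight) were treated with compound for 6 hr at 37 C and 5% CO2.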

[14] = qHTS assay to identify small molecule antagonists of the retinoic acid receptor (RAR) signaling pathway (AID 1159552; further: nearly all actives have a fitted effect of over 50% in size)
Summary of the method: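 C3RL4 RARE-luc cells, overnight plating; retinol 1 uM final added right after compound; 6 hr 37 C; luciferase read at 30 min RT.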

[15] = qHTS assay to identify small molecule agonists of the AP-1 signaling pathway - cell viability counter screen (AID 1159525; calls by dose curve; further: nearly all actives have a fitted effect of over 55% in size)
Summary of the method: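 Same-well cytotoxicity counter screen of the Tox21 10K library in ME-180 cells. The readout is ATP-dependent luminescence after 5 h compound treatment. Data are normalised to DMSO and tetra n-octyl ammonium bromide controls.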

[16] = qHTS assay to identify small molecule antagonists of the estrogen related receptor (ERR) signaling pathway - cell viability counter screen (AID 1224818);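 further: series mostly up to about 46 µM; viability measured after 17.5 h of compound exposure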
Summary of the method: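 Cytotoxicity counter screen: fluorescence from CellTiter-Fluor, added after 17.5 h compound exposure at 37 C and read 30 min later. ERR cell line seeded at 2,000 cells/well, preincubated 6 h before dosing.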

[17] = qHTS assay to identify small molecule antagonists of the estrogen related receptor signaling pathway with the pleiotropic PPARgamma coactivator (PGC) cell viability counter screen (AID 1224822; further: series mostly up to about 46 µM)
Summary of the method: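 Viability counter-screen read by fluorescence intensity after 30 min with CellTiter-Fluor at 37 C; PGC/ERR reporter cells were exposed to compounds for 17.5 h at 37 C following a 6 h preincubation.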

Measured: Potency

C[C@@H]1CN(C2CCC(C#N)(c3ccc(F)cc3)CC2)CC[C@]1(C(=O)O)c1ccccc1 (stereo partly specified)
not listed: [12] | [13] | [14] | [15] | [16] | [17]
inactive: all other assays above

CC(C)(C)C(=O)C(Oc1ccc(Cl)cc1)n1cncn1 (stereo unspecified)
not listed: [2] | [10] | [14] | [15] | [16] | [17]
inactive: all other assays above

[O]=[Cd]
not listed: [9] | [10] | [13] | [14] | [15] | [16] | [17]
inactive: all other assays above

CC(C1CC1)C(O)(Cn1cncn1)c1ccc(Cl)cc1 (stereo unspecified)
not listed: [10] | [14] | [15] | [16] | [17]
inactive: all other assays above

CC1(C)CON(Cc2ccccc2Cl)C1=O
active: [13] 68.6 µM
not listed: [1] | [10] | [15] | [16] | [17]
inactive: all other assays above

COC(=O)COc1ccc(Cl)cc1Cl
not listed: [12] | [15] | [16] | [17]
inactive: all other assays above

CCN(CC)C(=O)[C@@H]1C=C2c3cccc4[nH]cc(c34)C[C@H]2N(C)C1
not listed: [2] | [10] | [15] | [16] | [17]
inactive: all other assays above

OC(c1ccc(F)cc1)(c1cncnc1)c1ccccc1Cl (stereo unspecified)
not listed: [2] | [8] | [16] | [17]
inactive: all other assays above

C(CCOCC1CO1)COCC1CO1 (stereo unspecified)
not listed: [11] | [15] | [16] | [17]
inactive: all other assays above

CCS(=O)(=O)CCSP(=O)(OC)OC
not listed: [10] | [12] | [14] | [15] | [16] | [17]
inactive: all other assays above

CC1(C(=O)Nc2ccc(O)c(Cl)c2Cl)CCCCC1
inactive: [3] | [4] | [5] | [6] | [7] | [8] | [10] | [11] | [12]

Cc1ncc(CNC(=O)N(CCCl)N=O)c(N)n1
not listed: [8] | [14]
inactive: all other assays above

CC(Cl)(Cl)[N+](=O)[O-]
not listed: [8] | [16] | [17]
inactive: all other assays above

Cc1ncsc1CCCl
not listed: [12] | [13] | [14] | [15]
inactive: all other assays above

O=[N+]([O-])c1ccc(CBr)cc1
active: [6] 27.2 µM
not listed: [10] | [15] | [16] | [17]
inactive: all other assays above

Fc1ccc(C2(Cn3cncn3)OC2c2ccccc2Cl)cc1 (stereo unspecified)
not listed: [1] | [2] | [10] | [15] | [16] | [17]
inactive: all other assays above

COP(=S)(OC)Oc1ccc(S(N)(=O)=O)cc1
not listed: [12] | [13] | [14] | [15] | [16] | [17]
inactive: all other assays above

CCC#N
not listed: [10] | [12] | [15] | [16] | [17]
inactive: all other assays above

CNNC
not listed: [2] | [9] | [11] | [15] | [16] | [17]
inactive: all other assays above

O=[N+]([O-])c1cccc(O)c1
not listed: [2] | [10] | [14] | [15] | [16] | [17]
inactive: all other assays above

CC1=C(C(=O)Nc2ccccc2)S(=O)(=O)CCO1
inactive: [3] | [4] | [5] | [6] | [7] | [9] | [11] | [12] | [13]
active: [8] 27.3 µM

CCC(=O)c1ccccc1
not listed: [13] | [14] | [15] | [16] | [17]
inactive: all other assays above

O=C(O)c1cccc(Cl)c1
not listed: [8] | [15] | [16] | [17]
inactive: all other assays above

COC(C)(C)C
not listed: [8] | [14] | [16] | [17]
inactive: all other assays above

Cc1ccccc1CO[C@@H]1C[C@@]2(C(C)C)CC[C@]1(C)O2
not listed: [8] | [11] | [12] | [14] | [15] | [16] | [17]
inactive: all other assays above

Cc1cnc[nH]1
not listed: [8] | [14] | [16] | [17]
inactive: all other assays above

CC(C)(C)NCC(O)c1cc(Cl)c(N)c(Cl)c1 (stereo unspecified)
not listed: [8] | [13] | [14] | [16] | [17]
inactive: all other assays above

OC(c1ccccc1)(c1ccccc1)C1CCNCC1
not listed: [8] | [14] | [16] | [17]
inactive: all other assays above

CNC(=O)Oc1c(C(C)(C)C)cc(C)cc1C(C)(C)C
not listed: [8] | [12] | [16] | [17]
inactive: all other assays above

CC(C)[N+](=O)[O-]
not listed: [8] | [14] | [16] | [17]
inactive: all other assays above

Nc1ccccc1Cl
not listed: [8] | [11] | [13] | [14] | [16] | [17]
inactive: all other assays above

C[C@H]1CCC[C@H](O)CCCCCc2cc(O)cc(O)c2C(=O)O1
not listed: [8] | [11] | [14] | [16] | [17]
inactive: all other assays above

C[N+](C)=CCl
not listed: [2] | [8] | [14] | [16] | [17]
inactive: all other assays above

C#C[C@]1(O)C=C[C@H]2[C@@H]3CCC4=CC(=O)CC[C@@H]4[C@H]3CC[C@@]21CC
not listed: [2] | [8] | [14] | [16] | [17]
inactive: all other assays above

ClCC(Cl)(Cl)Cl
not listed: [8] | [14] | [16] | [17]
inactive: all other assays above

CCN(CC)CCOC(=O)C(C)(c1ccccc1)c1ccccc1
not listed: [8] | [14] | [16] | [17]
inactive: all other assays above

CNC(=O)Oc1ccccc1C1OCCO1
not listed: [1] | [8] | [11] | [16] | [17]
inactive: all other assays above

COC(=O)c1ccccc1S(=O)(=O)NC(=O)Nc1nc(C)cc(C)n1
not listed: [8] | [14] | [16] | [17]
inactive: all other assays above

N#CC(Cl)(Cl)Cl
not listed: [8] | [12] | [14] | [15] | [16] | [17]
inactive: all other assays above

Cc1nc(N)nc(N)n1
not listed: [8] | [11] | [16] | [17]
inactive: all other assays above

CCCCc1c(C)nc(NCC)[nH]c1=O
not listed: [8] | [13] | [14] | [16] | [17]
inactive: all other assays above

C1CCC(C2CCCCC2)CC1
active: [10] 38.9 µM
not listed: [2] | [8] | [11] | [16] | [17]
inactive: all other assays above

C=CC1CC=CCC1 (stereo unspecified)
not listed: [2] | [8] | [11] | [16] | [17]
inactive: all other assays above

CCCCCCBr
not listed: [8] | [14] | [16] | [17]
inactive: all other assays above
